# Results from the supplement of paper PMC3334620.
# Over roughly 33,000 sequences, “E-score (-0.5 to 0.5)” has its median near -0.04; the highest 2% begin near 0.36. The sample holds the highest values, similar sequences and a random draw of the others, so the mix is not that of the screen.
# Target: T1, Hmlalpha2 (UniProt P0CY09)
# T1 sequence: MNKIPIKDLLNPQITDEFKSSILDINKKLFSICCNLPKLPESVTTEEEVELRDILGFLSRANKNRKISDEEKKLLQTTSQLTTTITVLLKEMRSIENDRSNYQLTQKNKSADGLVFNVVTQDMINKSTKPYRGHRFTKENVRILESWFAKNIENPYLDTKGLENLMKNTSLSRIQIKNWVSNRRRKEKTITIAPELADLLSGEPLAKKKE
# Experiment: PBM E-score (8-mer binding enrichment) (E-score (-0.5 to 0.5)); higher = stronger / more preferred TF binding
# Settings: protein concentration: 200 nM; construct: GST-full length
# How it was run: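 GST-tagged yeast TFs (full-length or DNA-binding domain) were made by PURExpress in vitro transcription/translation and applied at about 100-200 nM to universal all-10-mer Agilent arrays. The arrays were made double-stranded by primer extension, on fresh or once-stripped slides. Bound protein was detected with fluorescent anti-GST, and scans were normalised with masliner. Each ungapped eight-base word, pooled with its reverse complement, received an E-score (modified Wilcoxon-Mann-Whitney statistic) from the Universal PBM Analysis Suite.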
row,Sequence,PBM E-score
1,ATGTTTTC,0.421
2,CTGCCTTA,-0.206
3,TTGTCAAA,0.262
4,ACACGCGT,0.43
5,ACTACGTG,0.144
6,AACACGGC,0.359
7,GTATAACA,0.378
8,GAATTGAC,0.104
9,GGGTACAA,0.0999
10,AACGTGTA,0.455
11,GCTACAAA,0.0715
12,CATTACTA,0.225
13,AATACGTC,0.226
14,ACAACAAG,0.298
15,GACCTCCA,-0.0969
16,ATTATGTG,0.17
17,ACAATTCT,0.156
18,CACCGGCG,-0.12
19,ACACGCGA,0.378
20,CGAATATA,-0.00331
21,CTTTACCA,0.0599
22,CTGAGGGC,-0.3
23,CCACGTAA,0.33
24,ACATGGTA,0.397
25,CCATGCGG,-0.12
26,TCGTTTAA,0.293

row,Sequence,PBM E-score
1,ACTTTGAC,0.231
2,TACACGCA,0.442
3,CCGTATAC,0.0388
4,TACCCACA,-0.015
5,AAACACGC,0.426
6,GTTGTTAA,0.359
7,ACTCCTCC,-0.17
8,GTGTTGTA,0.382
9,ACATGTCA,0.402
10,ACATGTGC,0.352
11,GTCAAGTA,0.201
12,TAAGTCGA,-0.0631
13,ATTACAAG,0.466
14,CCTGTAGA,0.0876
15,GGCGCGTA,0.255
16,GTTACAAC,0.258
17,AGTCTCTC,-0.306
18,CGTATCCA,-0.0445
19,TATAACGA,0.176
20,AGTGTTAG,0.0767
21,GCTTAACA,0.378
22,ATTACACC,0.382
23,ACGTGTCA,0.392
24,AGTTTGCG,-0.0236
25,CAACACCA,0.207
26,TGTAACAA,0.384

row,Sequence,PBM E-score
1,CTCAACAC,0.382
2,AAGAGCGA,-0.2
3,GTAGCGGA,-0.0459
4,TAGATATA,0.0377
5,TACGTATA,0.327
6,CGAGTGGA,-0.137
7,CAAAATTC,0.15
8,AACACGCC,0.359
9,AGTGCTCG,-0.187
10,ATGAGTCG,-0.0768
11,CAACATAA,0.359
12,CGCATGGA,-0.0665
13,AATCGGTC,-0.081
14,AATAACAG,0.307
15,AATTAGAA,0.0299
16,CATGTGAC,0.19
17,ACTTGTGA,0.148
18,ATAGAACA,0.164
19,CCGCATAC,0.0261
20,ACGATTCC,-0.04
21,ACAACAAA,0.284
22,CGGTGGTA,-0.0335
23,ACACGCTG,0.355
24,CCATCTAC,0.0186
25,TCGACTCA,0.0619
26,AGTACAAT,0.25

row,Sequence,PBM E-score
1,GCTGTTAA,0.262
2,GAATTAGC,-0.0766
3,CGTGTTAC,0.41
4,ACTACAGG,0.133
5,TACTATAA,0.171
6,AACATGGA,0.346
7,CTTAAACA,0.128
8,CCCTAGAG,-0.232
9,CTCAGTAA,-0.0267
10,ACAGTAAG,0.064
11,AAGGTGGT,-0.0621
12,CACGTAAA,0.405
13,ATTGTGTA,0.42
14,CTGTGTTC,0.304
15,ACCATTAG,-0.0407
16,ATTGTGTC,0.233
17,TAACATTA,0.331
18,TGCCACCA,-0.261
19,GATTACAA,0.438
20,AGCGTGTG,0.249
21,AGTAACAA,0.288
22,CTTACAAG,0.312
23,ATACACAC,0.429
24,CCAAGTGC,-0.171
25,AGCAACAC,0.26
26,ACCGTGAT,-0.0701

row,Sequence,PBM E-score
1,GGTATGCA,-0.0286
2,AACTCTTG,-0.084
3,ATACTCCG,-0.0161
4,AGGGTACG,0.0138
5,TAGTAAAA,0.306
6,AGGCTGCC,-0.401
7,ATGATTAC,0.326
8,AAGGAGCT,-0.163
9,ATGGCGCC,-0.249
10,CGGAGGCC,-0.334
11,CTGTTAAG,0.255
12,ATAATTAC,0.357
13,TCTCTGAA,-0.162
14,AGTATGTC,0.201
15,ATACATAC,0.386
16,GCACGGAC,-0.0335
17,TAAACATA,0.416
18,ATATGTAG,0.3
19,AGAAAGCG,-0.00586
20,GCCAATCC,-0.151
21,AGTACATC,0.233
22,CTGCGCGC,-0.00351
23,CTTGCGTA,0.286
24,CTGTACAG,0.0499
